# SW480 rerep – A quantitative high throughput screen for small molecules that induce DNA re-replication in SW480 colon adenocarcinoma cells. Potency, µM (highest dose often 46.1 µM), inactives show top-dose re-replication activation, actives largely listed as activators. SW480 DNA re-replication, Hoechst DNA content imaging, 48 h. 340,000 compounds, 1.8% hits; also: % of control where 0% means no effect; nearly all actives have a fitted effect of over 55% in size
#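 Treated cells incubate 48 hr (37 C, 5% CO2), are stained 40 min with Hoechst, and nuclear fluorescence is enumerated; a rise in nuclei with high DNA signal marks re-replication.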
# KB-3-1 cytotox – qHTS assay for MDR1-selective chemotherapeutics: Primary screen using the parental adenocarcinoma cell KB-3-1; KB-3-1 viability, CellTiter-Glo ATP luminescence, 72 h; 400,000 compounds, 1.4% hits; Potency, µM (top dose mostly 46.1 µM), most hits filed as cytotoxic; AID 1347075, 2019; also: % is scaled to controls: 0 for no effect and ±100 for the full control effect; nearly all actives have a fitted effect of over 60% in size
#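 Parental KB-3-1 viability, qHTS format: 72 h compound exposure, 37 °C; CellTiter-Glo; media-only wells and DMSO plates as controls; concentration-effect fits on corrected data.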
# HT1080 IDH1KD tx – qHTS for induction of synthetic lethality in tumor cells producing 2HG: qHTS for the HT-1080-IDH1KD cell line; Potency, µM (series often up to 46.1 µM), without a hit: at the highest dose activity, negative = toxicity, usual class: cytotoxic; AID 686971, 2013; HT-1080 IDH1 knockdown viability, ATP luminescence, 48 h; 360,000 compounds, 2% hits;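 also: 0% = DMSO wells and -100% = cell-free medium wells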
#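 Cytotoxicity counter-line: IDH1KD HT-1080, 48 h, CellTiter-Glo. Curves classed by r2, magnitude and activity.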
# KB-V1 cytotox – qHTS assay for MDR1-selective chemotherapeutics: Primary screen using the drug-selected MDR subline cells KB-V1; KB-V1 MDR cells viability, CellTiter-Glo, 72 h; Potency, µM (titrated, usually from 46.1 µM), actives largely listed as cytotoxic; 400,000 compounds, 3.4% hits; AID 1347076, 2019; also: % is scaled to controls: 0 for no effect and ±100 for the full control effect; nearly all actives have a fitted effect of over 60% in size
#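 Potencies derive from concentration-effect curves fitted to normalized luminescence (CellTiter-Glo) of KB-V1 cells treated for 72 h at 37 degrees C in phenol-red-free DMEM containing 10% FBS.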
# MCF10A rereplic – A quantitative high throughput screen for small molecules that induce DNA re-replication in MCF 10a normal breast cells; AID 624296, 2012; 350,000 compounds, 2.9% hits; MCF 10A DNA re-replication, Hoechst nuclear intensity, 48 h; Potency, µM (top dose mostly 46.1 µM), for the others: at the highest dose activity, positive = re-replication, actives largely listed as activators; also: % of control where 0% means no effect; nearly all actives have a fitted effect of over 50% in size
# HT1080-NT tox – qHTS for induction of synthetic lethality in tumor cells producing 2HG: qHTS for the HT-1080-NT fibrosarcoma cell line; HT-1080-NT fibrosarcoma viability, CellTiter-Glo ATP luminescence, 48 h; Potency, µM (series often up to 46.1 µM), without a hit: at the highest dose activity, negative = less viability, hits mostly cytotoxic; 360,000 compounds, 1.6% hits; AID 686970, 2013;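 also: NT is the 2HG producing partner of a matched IDH1 knockdown line; 0% = DMSO-treated cells and -100% = media-only wells without cells; nearly all actives have a fitted effect of over 55% in size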
#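 Read-out is CellTiter-Glo luminescence after 10 minutes at room temperature, following 48 hours' compound treatment of HT-1080-NT cells (750 cells/well, RPMI, 5% FBS, 37 degrees C).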
# * marks the source's active call; other numbers are inactive results; i = inactive; ? = inconclusive; . = no result given; [ ] = another dose, or the depositor's remark. In the library only some 8% were active in any assay of this set; here they are far more common. Calls follow the shape of the dose curve; as a rule, active = well fitted curve in the direction sought with a large enough effect; inconclusive = small, poorly fitted or top-dose-only effect, or another doubt; inactive = no such curve, though single readings can be large; an effect the other way counts as inactive or inconclusive. Potency is read from the fitted curve at half-maximal effect.
SMILES,SW480 rerep,KB-3-1 cytotox,HT1080 IDH1KD tx,KB-V1 cytotox,MCF10A rereplic,HT1080-NT tox
COc1cccc(-c2nnc3n2N=C(C(C)(C)C)CS3)c1,?,?,?,20.6µM*,?,?
C=CCn1c(CNC(=O)c2cccs2)nnc1SCC(=O)c1ccc(Br)cc1,-7.2%,i,?,14.6µM*,1.6%,-5.7%
COCCNC(=O)CSCc1nc(-c2ccc(SC)cc2)oc1C,1.4%,?,2.8%,9.2µM*,-0.2%,4.1%
Cc1ccc(C(=O)NC2c3ccccc3-c3ccccc32)cc1,13µM*,6.51µM*,2.59µM*,5.17µM*,-0.5%,?
CC(=O)N1N=C(c2ccccc2O)OC1(C)CC(=O)Nc1ccccc1 (configuration not stated),-1.5%,?,-7.5%,?,0.6%,-10.5%
O=C(N/N=C/c1cccc(O)c1)c1ccc2c(c1)OCCO2,-23.1%,i,-0.2%,i,-4.3%,-5.2%
O=c1c2ccccc2nc(/C=C/c2cccnc2)n1CCc1ccccc1,-21.4%,i,?,?,29.1µM*,?
CCOC(=O)CNC(=O)CSc1ncnc2c1cnn2-c1ccc(Cl)cc1,-1.4%,i,-0.9%,i,0.1%,-1.7%
Cc1nn(Cc2c(F)c(F)c(F)c(F)c2F)c(C)c1NC(=O)c1c(-c2ccccc2)nn(-c2ccccc2)c1C,5.5%,i,?,i,23.1µM*,?
COc1ccc(C=C2SC(=S)NC2=O)c(OC)c1OC,10.2%,?,?,14.6µM*,27.0%,-6.9%
CCOC(=O)C(=O)NNc1ccc(Cl)cc1,68.8%,i,4.11µM*,i,?,3.66µM*
O=C(Nc1cccc(-c2cccc(Cl)c2)c1)C1CCN(Cc2ccon2)CC1,?,?,?,i,8.7%,?
Cc1ccc(Cc2c(-c3ccco3)nc3c(C)cc(Br)cn23)cc1,.,?,14.6µM*,?,.,25.9µM*
CCCCC(=O)Nc1ccc(C(=O)N(CC)c2ccccc2C)cc1,?,i,?,14.6µM*,20.1%[9.22 µM],?
O=Cc1cn(-c2ccccc2)nc1-c1cc2c(ccc3ccccc32)oc1=O,2.2%,i,10.1%,i,2.91µM*,12.3%
CCc1c(C)sc(NC(=O)c2cc(-c3ccc(OC)c(OC)c3)on2)c1C#N,1.5%,i,8.6%,i,5.17µM*,8.6%
CCC(C)c1ccc(S(=O)(=O)Nc2cccnc2)cc1 (configuration not stated),29.3%,i,?,i,1.9%,-8.8%
O=C(CNc1cccc(C(F)(F)F)c1)Nc1cccc(S(=O)(=O)N2CCCC2)c1,1.8%,?,-14.9%,?,11.6%,-7.7%
O=S(=O)(c1ccc2c(c1)OCCO2)N1CCN(c2ncnc3sccc23)CC1,?,?,?,i,9.2%,-23.6%
CCOc1ccccc1NC(=O)CSc1nc2c(oc3ccccc32)c(=O)n1Cc1ccco1,.,i,.,i,.,.
CN(CC(=O)Nc1ccc([N+](=O)[O-])cc1Br)Cc1c(F)cccc1Cl,-0.1%,i,-11.8%,i,6.9%,-13.2%
CC1(C(=O)NS(=O)(=O)Cc2ccccc2)CCN1C(=O)Cc1ccccc1Cl (configuration not stated),.,i,-7.7%,i,.,11.9%

# Bioassay records from PubChem BioAssay.
